For 11 molecules, binding signal results are on record in article PMC12864922, “TDP-43 directly inhibits mRNA accumulation in neurites through modulation of mRNA stability”.

In all, about 9,900 sequences were measured (“r (bound/input frequency ratio)”: median about 0.7, highest 2% from about 6.5 on). What follows is part of a selection rich in the highest values, with near analogues and random picks from the rest.

The labels stand for the following.
B1: ENSMUSG00000031028.158|Tub (ssRNA)
RNA: GGGAGUUCUACAGUCCGACGAUCGCUUCGAUAUCCGCAUGCUAUGCCAGCAUGCCAUGAUCAGUGAGGGCUGUGUGCCAUGCUUAGGGGGAUGGCGCAGGGUGAGGGGAGCAGAGGAUAUUUUAGGGCCACAAGAGCUCAGAGGUAGCGGACCUCUGUGUGGUUCACCAACAGCAAUGCUGAUCCCUGAGUAUAGGGCACAUGUCUCUUGGUUACCUCACUGGUUAAUGGCAGAGUUGAGAACCUCAAAUUCUUUUGUUCCUACUGUUGCCCAGAAACUAGACUCUCUGACCUGCUAGGGUCUCUCUUGCGGUCGCACUAGUGUGGAAUUCUCGGGUGUCAAGG
B2: ENSMUSG00000031028.505|Tub (ssRNA)
RNA: GGGAGUUCUACAGUCCGACGAUCGCUUCGAUAUCCGCAUGCUACUGGGAAGACAGGAGUCGGAAGCCAAGGUGUGUGGCAACAGUCUGGAAGAGAGCUUUUGGUAAUCAUACCGUCUUCAGUGACAAGGCAACAAUGCUGUAAAGUGGGUUUGUUUGGUUUUGUUUUUUCUUUCUCUUUUAUGGAAAUGGCAGGUCUAUUUGCCUCAAACGUUAUGUAGAAGUAGUUCUAAGUUUAACAAGCAAUAGAGAUGACUGCUUAGCUAGGAUCUGCAGGGAGCUCUGCUCUGCAAGCACAACACCUGCUCUUGCGGUCGCACUAGUGUGGAAUUCUCGGGUGUCAAGG
B3: ENSMUSG00000090935.538|Synj2bp|26:32 (ssRNA)
RNA: GGGAGUUCUACAGUCCGACGAUCGCUUCGAUAUCCGCAUGCUAAAUGGCAAGGAGGAUAAAACACUGUACACACAUGUAUUGUUGAUCUAAAUAAAAAAUAUCAUUGGUAGAAGUUUUACUUUGGUUGAUAAGGAUUCUGAUAACAUUUGGGUCUCCUUAGGAAAGAAACACUUAACUAAAACAUUUAAGUUUUAGGCAAAUACUGUAAUAUUUCACUCUUAGUUAUAUGAAAACUAAAUGAGAUGUUGAGAAUCUAUAUAGAUUAUUCAAAUUUUAUGUUUCUUAUAGACUGACUCAAAUAUCUCUUGCGGUCGCACUAGUGUGGAAUUCUCGGGUGUCAAGG
B4: ENSMUSG00000061578.246|Ksr2 (ssRNA)
RNA: GGGAGUUCUACAGUCCGACGAUCGCUUCGAUAUCCGCAUGCUACAGAACCUUCUCACCCCUUUGCAAAGCUCUUGCCGUCUGCACCCGGGACCCCGGGACCCACACAAGUUGUCCCCAUGUGAACAUCCUGCCUCUCCUGGUGACAUCUGUCUCUGGCUCAGCUUCUCUGCCUCUUACAGACAGUUUCCCUGUACAUUUGCUUAUGGCCCUGGGCUCCAGAGUCGCUGAAGACCACUCUCCACAGCAGCUGUAACCCCAUCUAACAAGCCCUGUUCUGGAUAUAUCUCUGUGGCCAGGGCUGGCUCUUGCGGUCGCACUAGUGUGGAAUUCUCGGGUGUCAAGG
B5: ENSMUSG00000061578.893|Ksr2 (ssRNA)
RNA: GGGAGUUCUACAGUCCGACGAUCGCUUCGAUAUCCGCAUGCUAGGCCAUCAGGGCCCCAUUCUGAGGUCCUGGGACACUACCCAAACCCUAGCACUCUCCCAGUGACUCUCCUAUGAGUACAUAUGCCAUCCUGCUUCCUUUGUGGCAAAACCCUGGGUCACCCAGAGACAGAUUUCCCAGAAUCCCUGGGCCACUUCUCAAUUCUACCCAUGACAGACAUGUCCCAUCCAUGAGCCCAGAUAGUCAAAGACUUCAGCACAAGGGUGUUUAGAGUAGGCAGUGUGGAAGUAUCAAUAAGGUUACUCUUGCGGUCGCACUAGUGUGGAAUUCUCGGGUGUCAAGG
B6: ENSMUSG00000061578.293|Ksr2 (ssRNA)
RNA: GGGAGUUCUACAGUCCGACGAUCGCUUCGAUAUCCGCAUGCUAUAAGCAUCUUAGAGUUUCUCUUUUCUCUUUAAUUGCAUCAGGACCCCUUUGGUCCAUGUACCCCGGUCUCUGUCACAUGCCUUUGUAUCUUGGAGGAAGUAAGAGAGGAGAGAGCCAGGGAGGGCUGAAGCUCUGGGACCCUGAAGUGUCCCCCGGGAACUGGGACUCACUCAUCUUCUCCUGUUUGUAGCUCAAUGACCCAGUGGGUCACAGUUCUAGGCGCUCCAAGGAAGCCAGGGGAGGGGGACUCCUCAGGAAGGCUCUUGCGGUCGCACUAGUGUGGAAUUCUCGGGUGUCAAGG
B7: ENSMUSG00000042529.251|Kcnj12 (ssRNA)
RNA: GGGAGUUCUACAGUCCGACGAUCGCUUCGAUAUCCGCAUGCUAAAUUUCUAAUCUAGGAGAUUCCCCUAGGACCCGCUGCAGAGGCAUGGGCUCCUCUGUGGUCCUGGCCAGACCUCUGCCCCCAAAUCUCACUGACUGUUCUAGCCUUGGCCUUGGGGCCUAAGGGUGCAUUCAGCCUGGGUGUGCUUACCUGCCACUCACCUCUCUAUCUAGUUGUCGAGUCUAGGGAAGGGCAGAGGGUGGGUCCUGGCCACUGGGUGCCACUGUGGGAGCCGGGGCACCUGUCAUUCUUUCUGAGUAGGCUCUUGCGGUCGCACUAGUGUGGAAUUCUCGGGUGUCAAGG
B8: ENSMUSG00000031028.344|Tub (ssRNA)
RNA: GGGAGUUCUACAGUCCGACGAUCGCUUCGAUAUCCGCAUGCUAGGUUGACAAGUUUAAGGUUGAACAGGCUGAUUUCUGGAAUCUCAUGAGUGGAGGGGACCCUGGUGGUUAAGAGCGGAACUGGAAGCACAAUGGAAAACUCUUGGACUCUGCUCUCUGCUUUACCACACACAAAAAAGAGGGUUCUUGGCUAUUUGAAUAUAAAGUUGGUAGCACCAGGAAAUAGGCUGAACUUUGUAGCCCACUGUGGAAAGGAGCAGCCUCAGCACAAACCCCUCUGUCGGGCCCUGAGUGACAAGACCCUCUUGCGGUCGCACUAGUGUGGAAUUCUCGGGUGUCAAGG
B9: ENSMUSG00000058297.295|Spock2 (ssRNA)
RNA: GGGAGUUCUACAGUCCGACGAUCGCUUCGAUAUCCGCAUGCUAAAUGAGAGAGAAUGAGAGAGAGAAUACCCGAGGGCCACCCUGAUGCCCAGGAAGAGUGAGGGCAGCCCCCUGUGUGGUGGAAGAGGCUGGGCAGCUAGCUACUGGGGACCUUGUGCUGAGGCUUCCAGGACAAAGCCCCAGUCUGGCUCUCCCCCAGCCUCUCAGGGGCACUGGCUGGUCACAUCCACUGAGUAUUGAUCGGUUGGACUUUAGGGAAGAGCCUCCUCCUUCCCAUUCCUUUCUGCCACCCUGGAAUGGCCCUCUUGCGGUCGCACUAGUGUGGAAUUCUCGGGUGUCAAGG
B10: ENSMUSG00000058297.296|Spock2 (ssRNA)
RNA: GGGAGUUCUACAGUCCGACGAUCGCUUCGAUAUCCGCAUGCUAAGAGAAUGAGAGAGAGAAUACCCGAGGGCCACCCUGAUGCCCAGGAAGAGUGAGGGCAGCCCCCUGUGUGGUGGAAGAGGCUGGGCAGCUAGCUACUGGGGACCUUGUGCUGAGGCUUCCAGGACAAAGCCCCAGUCUGGCUCUCCCCCAGCCUCUCAGGGGCACUGGCUGGUCACAUCCACUGAGUAUUGAUCGGUUGGACUUUAGGGAAGAGCCUCCUCCUUCCCAUUCCUUUCUGCCACCCUGGAAUGGCCACCUUACUCUUGCGGUCGCACUAGUGUGGAAUUCUCGGGUGUCAAGG
B11: ENSMUSG00000058297.294|Spock2 (ssRNA)
RNA: GGGAGUUCUACAGUCCGACGAUCGCUUCGAUAUCCGCAUGCUAAGAGAGAAUGAGAGAGAAUGAGAGAGAGAAUACCCGAGGGCCACCCUGAUGCCCAGGAAGAGUGAGGGCAGCCCCCUGUGUGGUGGAAGAGGCUGGGCAGCUAGCUACUGGGGACCUUGUGCUGAGGCUUCCAGGACAAAGCCCCAGUCUGGCUCUCCCCCAGCCUCUCAGGGGCACUGGCUGGUCACAUCCACUGAGUAUUGAUCGGUUGGACUUUAGGGAAGAGCCUCCUCCUUCCCAUUCCUUUCUGCCACCCUGGACUCUUGCGGUCGCACUAGUGUGGAAUUCUCGGGUGUCAAGG

Chain of TDP-43 (Q13148 whole entry): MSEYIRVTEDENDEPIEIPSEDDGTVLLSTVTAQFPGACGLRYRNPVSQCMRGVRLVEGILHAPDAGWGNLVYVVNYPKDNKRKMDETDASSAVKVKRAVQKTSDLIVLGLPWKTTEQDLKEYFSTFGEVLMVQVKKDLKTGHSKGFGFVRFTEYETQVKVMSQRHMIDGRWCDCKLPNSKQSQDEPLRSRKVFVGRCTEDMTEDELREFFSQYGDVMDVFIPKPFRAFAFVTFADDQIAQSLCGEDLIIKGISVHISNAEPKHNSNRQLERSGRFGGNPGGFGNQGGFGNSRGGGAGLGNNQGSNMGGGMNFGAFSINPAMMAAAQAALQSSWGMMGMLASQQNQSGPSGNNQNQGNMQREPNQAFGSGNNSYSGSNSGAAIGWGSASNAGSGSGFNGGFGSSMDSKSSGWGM

The experiment addresses TDP-43 (Homo sapiens, UniProt Q13148 1-414). In words: RNA Bind-n-Seq with designed 260-mer pool; 25 mM Tris-HCl, 150 mM KCl, 3 mM MgCl2, BSA (printed 500 mg/mL), 20 units/mL SUPERase IN; pH not stated; 500 nM RNA pool, 1 h, 4 C; TDP-43 5, 50, 500 nM; high values mean tight binding. As to conditions: protein: recombinant; tags: SBP (GST cleaved off with PreScission; pGEX-GST-SBP). In outline:
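Streptavidin beads captured recombinant SBP-tagged TDP-43 at 5, 50 or 500 nM, and the beads were incubated for 1 h at 4 °C with 500 nM of an in vitro-transcribed pool of 260-nt 3′ UTR oligos in 25 mM Tris-HCl, 150 mM KCl, 3 mM MgCl2, BSA and SUPERase IN. After washing, bound RNA was eluted with biotin, reverse transcribed, PCR-amplified and sequenced. Binding is reported as R, the mapped-read-normalized abundance of each oligo in the bound sample divided by its abundance in the input. Two independent protein batches served as duplicates.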
As for B1, the binding signal is 0.506 R (bound/input frequency ratio). For the molecule B2, the binding signal is 0.58 R (bound/input frequency ratio). As for B3, the binding signal is 0.0361 R (bound/input frequency ratio).

For the molecule B4, the binding signal is 0.544 R (bound/input frequency ratio). With B5, the binding signal is 0.438 R (bound/input frequency ratio). Consider B6, for which the binding signal is 0.535 R (bound/input frequency ratio). As for B7, the binding signal was 0.996 R (bound/input frequency ratio). For B8, the binding signal was 0.993 R (bound/input frequency ratio).

B9: the binding signal was 3.63 R (bound/input frequency ratio). As for B10, the figure is 9.19 R (bound/input frequency ratio). Take B11: the binding signal was 2.14 R (bound/input frequency ratio).
